# Screen size: about 390,000 compounds; about 17,000 (4.4%) were called active. A call without a number means that no potency is given here. Roughly 8% stayed inconclusive and do not appear here. The sample holds actives, similar compounds and a random draw of the others, so the mix is not that of the screen. Calls come from the whole dose curve; as a rule, active = well fitted inhibition curve with a large enough effect; inconclusive = small, poorly fitted or top-dose-only effect; inactive = no such curve, though single readings can be large or run the other way.
# Molecular target: Lysine-specific demethylase 4A (Homo sapiens) (UniProt O75164)
# Experiment: qHTS Assay for Inhibitors of JMJD2A-Tudor Domain; note: nearly all actives have a fitted effect of over 50% in size
# Details: AlphaScreen JMJD2A-Tudor / H3K4me3 peptide binding; series mostly up to 114 µM
# Potency is the fitted concentration of half-maximal effect.
# Sequence of Lysine-specific demethylase 4A (Homo sapiens) (O75164 whole entry, looked up, the tested form may be a part): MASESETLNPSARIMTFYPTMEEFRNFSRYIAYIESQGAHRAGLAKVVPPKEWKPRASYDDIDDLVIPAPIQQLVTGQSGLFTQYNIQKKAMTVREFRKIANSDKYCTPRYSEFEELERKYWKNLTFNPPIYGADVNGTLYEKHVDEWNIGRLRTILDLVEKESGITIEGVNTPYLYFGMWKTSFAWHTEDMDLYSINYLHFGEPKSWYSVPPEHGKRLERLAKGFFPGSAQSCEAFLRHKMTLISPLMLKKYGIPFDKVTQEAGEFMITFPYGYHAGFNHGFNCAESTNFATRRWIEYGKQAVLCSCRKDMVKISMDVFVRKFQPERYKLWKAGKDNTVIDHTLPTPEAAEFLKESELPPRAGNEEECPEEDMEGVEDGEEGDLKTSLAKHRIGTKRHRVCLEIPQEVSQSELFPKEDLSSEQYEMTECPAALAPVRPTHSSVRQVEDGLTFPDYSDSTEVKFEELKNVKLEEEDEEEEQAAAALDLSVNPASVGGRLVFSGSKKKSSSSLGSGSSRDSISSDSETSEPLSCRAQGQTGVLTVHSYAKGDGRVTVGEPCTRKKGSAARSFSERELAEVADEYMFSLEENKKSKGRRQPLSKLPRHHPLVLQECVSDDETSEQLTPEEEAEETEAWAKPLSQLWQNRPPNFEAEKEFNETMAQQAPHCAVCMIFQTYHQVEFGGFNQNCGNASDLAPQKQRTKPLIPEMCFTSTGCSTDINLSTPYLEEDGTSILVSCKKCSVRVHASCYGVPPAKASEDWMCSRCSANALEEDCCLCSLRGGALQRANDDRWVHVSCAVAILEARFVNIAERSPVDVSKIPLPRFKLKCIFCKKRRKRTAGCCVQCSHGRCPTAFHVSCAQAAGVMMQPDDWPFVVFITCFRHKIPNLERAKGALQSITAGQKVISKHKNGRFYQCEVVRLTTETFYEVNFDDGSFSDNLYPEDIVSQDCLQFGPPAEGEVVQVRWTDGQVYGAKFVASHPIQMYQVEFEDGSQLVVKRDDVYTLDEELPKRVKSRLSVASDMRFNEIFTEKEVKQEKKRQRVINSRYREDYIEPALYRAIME
row,Compound,Potency
1,O=C1C=CC(=O)N1c1ccc(N2CCCCC2)cc1,20 µM (active)
2,O=C(NCc1ccccc1Cl)C1=Cc2cc(Br)ccc2OC1,inactive
3,O=C(CN1CCC(O)(c2ccccc2)CC1)Nc1ccc2c(c1)OCCO2,inactive
4,O=C(CN1CCSCC1)N/N=C/c1ccc(F)cc1,3.16 µM (active)
5,O=C(COc1ccccc1F)Nc1ccc(C(=O)OCc2cc(=O)n3nc(C4CC4)sc3n2)cc1,inactive
6,Cc1ccc2nc(COc3cccc(NC(=O)Nc4ccc(C)c(Cl)c4)c3)cc(=O)n2c1,inactive
7,O=C(NCc1ccc(Cl)cc1)c1ccc2c(c1)nnn2C1CCCC1,inactive
8,O=C1c2ccccc2C(=O)N1c1ccc(S(=O)(=O)N2CCOCC2)c2ccccc12,inactive
9,Cc1cc2nc(-c3ccc(NC(=O)c4cc5ccccc5o4)cc3)oc2cc1C,inactive
10,Brc1ccc(OCCn2ccnc2)cc1,inactive
11,Cc1noc2ncnc(NCc3ccccc3Cl)c12,inactive
12,COc1cc(C#Cc2ccc3cc(CCCO)oc(=O)c3c2)cc(OC)c1,inactive
13,COc1ccc(-c2c3c(=O)n(C)c(=O)n(C)c3c3c(C)nc4ccccc4n23)cc1,inactive
14,Cc1cc(C)cc(NC(=O)Cn2c(=O)c3ccccc3n3nncc23)c1,inactive
15,O=C(NCCCn1ccnc1)c1ccccc1F,inactive
16,Cc1cc(C)cc(NS(=O)(=O)c2ccc(-c3cc(C)no3)s2)c1,inactive
17,COc1cc(OC)c(NC(=O)c2cnc(N3CCCC3)nc2C)cc1Cl,inactive
18,Cc1cccc(CSc2nc3ccncc3n2CC(=O)N(C)C2CCCCC2)c1,inactive
19,COc1ccc(CNC(=O)CSc2n[nH]c(N)n2)cc1OC,inactive
20,CCC(=O)c1ccc(OCC(=O)Nc2ccc(N3CCCCC3)cc2)cc1,inactive
21,CCOc1ccc(N2CC(C)Cn3c2nc2c3c(=O)n(Cc3c(F)cccc3Cl)c(=O)n2C)cc1 (stereo not drawn),inactive

row,Compound,Potency
1,CC(/C=N/NC(=O)c1cc(-c2ccc3ccccc3c2)n[nH]1)=C\c1ccco1,inactive
2,O=c1n(Cc2cccc(C(F)(F)F)c2)c2ccccc2c2nc(-c3ccccc3)nn12,inactive
3,CCc1ccc(C(=O)CC2(O)C(=O)N(CCc3ccccc3)c3ccc(Br)cc32)cc1 (stereo not drawn),inactive
4,CCOC(=O)Cc1csc(NC(=O)CSc2ccc(Br)cc2)n1,inactive
5,O=[N+]([O-])c1ccc(Oc2ccc(F)cc2Br)c2ccncc12,44.7 µM (active)
6,CCN1CCN(CCCNC(=O)c2ccc3c(c2)sc2nc(-c4ccc(OC)cc4)cn23)CC1,inactive
7,Cc1oc(-c2ccccc2)nc1Cn1c(SCc2cccc(C(F)(F)F)c2)nc2cccnc21,inactive
8,O=C(Cn1nc(Cc2cccnc2)c2ccccc2c1=O)N1CCN(c2ccccc2F)CC1,inactive
9,Cc1ccc(Cn2c(CNC(=O)Cc3cccc(C)c3)nc3cccnc32)cc1,inactive
10,CC(C)Sc1nc(N)nc2c1ncn2C1OC(CO)C(O)C1O (stereo not drawn),inactive
11,Cc1cc(C)cc(OCC(=O)Nc2nc(-c3ccc(F)cc3)ns2)c1,inactive
12,COc1cc(/C=N/NC(=S)Nc2cccnc2)cc(OC)c1O,inactive
13,CN(CC(=O)NCc1ccc(Cl)cc1)S(=O)(=O)c1cccs1,89.1 µM (active)
14,CCOC(=O)c1cc(-c2ccc(OC)c(S(=O)(=O)Nc3ccc(OC)cc3OC)c2)on1,inactive
15,Cc1ccc(Cn2c(CCCNC(=O)C3CCCCC3)nc3ccccc32)cc1,inactive
16,COc1ccc(N2CCC(CNC(=S)Nc3c(C)cccc3C)C2)cc1 (stereo not drawn),39.8 µM (active)
17,CCOc1ccc(C(=O)/C=C/c2cn(CC(O)CN3CCCCCC3)c3ccccc23)cc1 (stereo not drawn),70.8 µM (active)
18,O=C(Cc1nn[nH]n1)NCCC1=CCCCC1,50.1 µM (active)
19,Cc1cccnc1NC(=O)CSc1nnc(COc2ccc(C(C)C)cc2)n1C,inactive
20,Nc1ncc(S(=O)(=O)Nc2ccc(OC(F)(F)F)cc2)cn1,inactive
21,Cn1nnnc1SCC(=O)N1CCN(Cc2ccccc2)CC1,inactive

row,Compound,Potency
1,Cc1c(Cl)cccc1NC(=O)C1CCCN(C(=O)c2cnn(-c3ccccc3)c2-n2cccc2)C1 (stereo not drawn),inactive
2,CCc1nc(NCCO)c(C#N)c2c1CCCC2,inactive
3,COC(=O)c1ccc(NC(=O)C23CC4CC(C2)CC(n2cnc(Cl)n2)(C4)C3)cc1,56.2 µM (active)
4,COc1ccc(C)cc1NC(=O)C(=O)NCCc1sc(-c2cccc(C)c2)nc1C,inactive
5,COc1ccc(S(=O)(=O)c2cn(C)c3cc(N4CCCCC4)c(F)cc3c2=O)cc1,inactive
6,CSc1ccc(/C=N/N2CCN(Cc3ccccc3Cl)CC2)cc1,25.1 µM (active)
7,O=c1c2ccccc2c(-c2ccc(F)cc2)nn1-c1ccc(C(F)(F)F)cc1,inactive
8,CCn1c(CNS(=O)(=O)c2ccc(Cl)cc2)n[nH]c1=S,10 µM (active)
9,CCC1CCCCN1Cc1c(O)ccc2c(=O)c(Oc3ccccc3Cl)c(C(F)(F)F)oc12 (stereo not drawn),inactive
10,CN(Cc1cncn1C)c1ncnc2ccc(-c3ccc4c(c3)OCO4)cc12,inactive
11,Cc1cc(C(=O)OCC(=O)NCc2ccco2)c(C)n1-c1ccccc1,56.2 µM (active)
12,Cc1c(Cl)cccc1NC(=O)N1CCN(C(=O)c2nsc3ccccc23)CC1,inactive
13,COc1ccc(CNC(=O)C2CCCC2)cc1,inactive
14,O=C(c1ccc(Cl)cc1)c1ccc(OCC(O)CN2CCCCC2)cc1 (stereo not drawn),inactive
15,CCn1cc(C(=O)N2CCN(c3cc(C)ccc3C)CC2)c(=O)c2cc(S(=O)(=O)N(C)C3CCCCC3)ccc21,inactive
16,Cc1cc(Nc2ccc(C(=O)N3CCCCC3)cc2)c2cccc(C)c2n1,inactive
17,Cc1ccc(Cl)cc1N(C)C(=O)Cn1nc(Cc2cccnc2)c2ccccc2c1=O,inactive
18,COc1ccc(NC(=O)Cn2c(=O)cc(C)c3c(C)nn(-c4cccc(Cl)c4C)c32)cc1OC,inactive
19,CN(C(=O)c1ccccn1)c1nnc(-c2ccccn2)s1,inactive
20,O=C(NCc1ccccc1)c1cc(-c2cccc(Cl)c2)on1,inactive
21,CC(=O)c1nn(-c2ccc(OC(F)(F)F)cc2)nc1Nc1ccccc1,inactive

# Source: PubChem BioAssay AID504339 (National Center for Advancing Translational Sciences (NCATS), 2011)
